# DYRK1A inh: rat Dyrk1A kinase inhibitors, primary screen, biochemical, single point, plate reader; Dual specificity tyrosine-phosphorylation-regulated kinase 1A (Rattus norvegicus), Q63470; ADP-Glo luminescence, NFATc1 peptide; inhibition, % at 12.5 µM; hit rate 0.43% among 310,000; AID 504441, 2011; in the data active = inhibition above about 50%;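 also: plate controls were vehicle with enzyme for no effect and no enzyme for full effect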
# CDK5 p35 inh: inhibitors of human CDK5/p35 kinase, primary screen, biochemical, single concentration; Recombinant CDK5/p35, ADP-Glo luminescence, 60 min; inhibition, % at 10 µM; hit rate 0.01% among 330,000;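 active = highest replicate inhibition of at least 50% and at least 75% of replicates reaching 50%; inconclusive = only one of the two criteria met; inactive = both criteria failed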;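 also: plate controls were DMSO neutral control for no effect and GW8510 at 10 µM for full effect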
# SMARCA2 act: SMARCA2 (BRM) function activators, primary screen, cell-based, luminescence, high throughput | hit rate 1% among 370,000 | activation, % at 9.1 µM | MG213 cells, MMTV-luciferase reporter, dexamethasone, overnight; in the data active = activation above about 7.8%;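 also: 0% = vehicle wells and 100% = reference activator wells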
# dFosB act: activators of delta FosB homodimer, primary screen, biochemical, fluorescence polarization, TAMRA-CDK5 oligo, single point; Protein FosB (Mus musculus), P13346; purified delta FosB; percent of positive-control signal above neutral wells; activation, % at 25 µM; hit rate 0.99% among 340,000; AID 493131, 2011;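 active = mean activation above about 17%, with every replicate also reaching it, limit read from the data, passing the limit was not always enough; inconclusive = only one of the two conditions met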
# Target sequence (P13346 whole entry, looked up): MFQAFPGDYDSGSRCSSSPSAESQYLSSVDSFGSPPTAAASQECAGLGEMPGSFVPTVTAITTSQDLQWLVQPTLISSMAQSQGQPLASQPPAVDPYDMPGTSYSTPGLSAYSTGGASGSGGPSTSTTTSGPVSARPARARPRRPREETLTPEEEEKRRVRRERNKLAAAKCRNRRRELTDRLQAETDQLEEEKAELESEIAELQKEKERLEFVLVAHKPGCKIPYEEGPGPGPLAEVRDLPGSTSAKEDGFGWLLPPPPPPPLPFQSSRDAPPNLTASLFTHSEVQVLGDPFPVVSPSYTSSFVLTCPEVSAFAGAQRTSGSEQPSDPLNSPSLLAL
# Rtt109 Vps75: inhibitors of C. albicans Rtt109/Vps75 HAT, primary screen, biochemical, ThioGlo CoA-SH fluorescence, plate reader; Histone acetyltransferase RTT109 (Candida albicans (strain SC5314 / ATCC MYA-2876)), …; purified Rtt109/Vps75, 4 h; inhibition, % at 34.9 µM; hit rate 0.16% among 330,000;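 active = inhibition of at least 50% in every replicate; inconclusive = best replicate reaches 50% inhibition but some replicates fall short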
# esBAF inh: Bmi1 luciferase reporter increase in mESCs, primary screen, esBAF inhibitor project, mouse ES cells, Bmi1 luciferase knock-in, single point; 24 h; 100% = twice the neutral-well signal; reporter increase, % at 12.5 µM; hit rate 2% among 350,000; in the data active = activation above about 40%; inconclusive = no clear call, values can overlap the other calls;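 also: 0% = median of the plate's neutral control wells and 100% = double that signal; a rise in the Bmi1 reporter signal indicates esBAF inhibition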
# SMARCA2 conf: SMARCA2 (BRM) function activators, confirmation, cell-based, luminescence, triplicate | shares compounds with SMARCA2 act | MG213 cells, MMTV-luciferase with dexamethasone, overnight; MG213 cells expressing E1A, Rb sequestered; DMSO wells 0%, reference activator 100% | activation, % at 9.1 µM | hit rate 30% among 3,500 | AID 652260, 2013;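 active = activation above its plate's cutoff, the mean activation of tested wells plus 3 SD, cut at about 7.9% in these data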
# VP16 Luc act: GAL4-VP16 luciferase reporter activation, counter-screen for SMARCA2 (BRM) activator project, cell-based, pG5luc, luminescence, high throughput; HEK293 GAL4-VP16 pG5luc reporter; scaled: DMSO wells 0%, SAHA wells 100%; AID 686939, 2013; shares compounds with SMARCA2 act; activation, % at 9.1 µM; hit rate 41% among 3,500;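 active = activation above the solvent-only control well mean plus 3 SD, averaged across control plates, cut at about 5.2% in these data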
# * marks the source's active call; other numbers are inactive results; ? = inconclusive; · = not tested or not shown. This is a sample that favours compounds with a hit; in the whole collection about 3.2% have one here.
SMILES,DYRK1A inh,CDK5 p35 inh,SMARCA2 act,dFosB act,Rtt109 Vps75,esBAF inh,SMARCA2 conf,VP16 Luc act
Nc1ccc(C23CC4CC(CC(CO)(C4)C2)C3)cc1,-9,0,-2,-1,3,·,·,·
Cc1ccc(-c2nc3ccccc3[nH]2)cc1NC(=O)c1ccco1,-3,0,5,-20,13,37,·,·
O=C(/C=C/c1ccc(Cl)cc1)NC(=S)Nc1ccc(C(=O)O)cc1,10,0,2,4,-3,1,·,·
N#C/C(=C/Nc1ccccc1)c1ccsc1,5,7,4,2,5,12,·,·
COc1ccc(NC(=O)Nc2cccc(C)n2)c(OC)c1,-3,1,1,-1,21,38,·,·
O=C(c1cccc([N+](=O)[O-])c1)N(c1ccccn1)c1ccccn1,1,1,8.0*,3,4,·,0,1
O=C(COc1cccc(C(F)(F)F)c1)Nc1cccnc1,-3,0,8.4*,-1,-16,-4,-1,-1
O=C(CCNC(=O)c1ccc([N+](=O)[O-])cc1)NCCC1=CCCCC1,8,0,-1,-5,-5,-9,·,·
O=C(CSc1n[nH]c(-c2ccccc2)n1)N1CCCC1,-2,0,3,-4,-2,6,·,·
CCCNC(=O)C[C@H]1CC[C@@H]2[C@H](COC[C@H](O)CN2Cc2cccc(F)c2)O1,·,·,·,·,·,-4,·,·
C[C@@H]1CCCCO[C@@H](CN(C)S(=O)(=O)c2ccc(F)cc2)[C@H](C)CN([C@@H](C)CO)C(=O)c2cc(NS(=O)(=O)c3ccccc3)ccc2O1,·,·,·,·,·,6,·,·
Cc1cc(Cl)c2oc(C(=O)N3CCN(C4CCS(=O)(=O)C4)CC3)c(C)c2c1 (configuration not stated),-4,-1,6,-16,-3,4,·,·
O=C(Cc1ccccc1)n1nc(-c2ccco2)nc1SCc1ccccc1,-4,-4,6,-8,-12,-7,·,·
Cc1ccc(SCc2c(C(=O)N/N=C/c3ccoc3)nnn2-c2nonc2N)cc1,0,-1,-3,-14,8,-3,·,·
COc1ccc(N2CC(C(=O)Nc3ccc(S(=O)(=O)Nc4nc(C)cc(C)n4)cc3)CC2=O)cc1 (configuration not stated),-14,3,9.4*,-3,-1,2,-2,0
COc1ccc2[nH]c3c(=S)nc[nH]c3c2c1,15,-2,9.7*,-13,-2,·,6,3
CCS(=O)(=O)NCC[C@@H]1CC[C@@H](NS(=O)(=O)c2cccc(F)c2)[C@@H](CO)O1,·,·,·,·,·,2,·,·
Oc1ccc(/C=N/Nc2nccnc2Cl)cc1,9,25,13*,-2,-16,-4,7,7.5*
CC(C)N1CCC(N2CCN(Cc3ccc(-c4ccccc4Cl)o3)CC2CCO)CC1 (configuration not stated),0,0,-1,-3,4,-12,·,·
Cc1ccc(-c2ccnc(=S)[nH]2)cc1,-1,-1,11*,-8,-14,-4,1,2
O=C(Nc1ccc(F)cc1)C(CCc1ccccc1)N1CCN(C(=O)c2ccco2)CC1 (configuration not stated),·,·,8.7*,·,·,·,1,-1
CC(=O)c1ccc(NC(=O)CSc2nccn2C)cc1,-3,1,-2,7,8,·,·,·
Cn1c(CN2CCOCC2)nnc1SCC(=O)NCCc1ccccc1,5,-3,8.2*,-3,0,-6,2,0

# Compound activity deposited in PubChem by several laboratories.
